Records with an inconclusive call do not appear. The source made the active and inactive calls. Calls come from the whole dose curve; as a rule, active = well fitted activation curve with a large enough effect; inconclusive = small, poorly fitted or top-dose-only effect; inactive = flat fitted curve, though single readings scatter.
Test: FLuc inhibitory activity for the follow-up compounds in a cell-based translational read-through assay
Conditions: GripTite 293 FLucUGA read-through, luminescence, 48 h; series mostly up to 38.3 µM; activation (read-through/stabilization): at the top concentration
Source text: NCGC Assay Overview: Firefly (Photinus pyralis) luciferase is one of the most commonly used transcriptional reporters. It is considered one of the more dynamically responsive reporters - that is, responsive to changes in reporter transcription - as it requires no post-translational modifications and is enzymatically active directly after protein synthesis (Wood, 1998). With no endogenous expression in mammalian cells and without the requirement of external excitation, it offers very little background signal, thus generally providing excellent signal to background for most assays. Previous profiling work to determine the prevalence of compounds that affect FLuc enzymatic activity (PubChem AID 411) identified that ~3% of the MLSMR library (then at ~72K) inhibited FLuc (Auld et al., 2008). […] Of the compounds identified in this profile that inhibited FLuc, 151 compounds were selected for further analysis, in an effort to better understand their mode of inhibiting FLuc. The assay described here was to determine the activity of the compounds in a cell-based firefly luciferase reporter gene assay originally designed to identify compounds that enchanced translational read-through of a FLuc cDNA that contained a premature stop codon (Auld et al., 2009; Auld et al., 2010). Compounds that enhance translational read-through or compounds that stabilize FLuc intracellularly are identified as active compounds in the assay.
NCGC Assay Protocol Summary: Reagents: Transient transfection of FlucUGA construct: TransFast Transfection Reagent (Promega #E2431); FLucUGA construct (refer to Auld et al., 2009) #GripTite 293 MSR Cell Line (Invitrogen #R795-07) #Complete growth media: DMEM (Invitrogen #11965), 10% HIFBS, 0.1mM MEM NEAA, 5mL/L pen-strep (of 5000U/mL stock), 600ug/mL Geneticin #Assay media: DMEM without phenol red (Invitrogen #21063), 5% charcoal-stripped HIFBS (Hyclone #SH30071.03), 0.1mM MEM NEAA In-house detection reagent: 300mM Tris-HCl, 300mM Trizma base, 300mM MgCl, 1% Triton-X100, 5mM DTT, 500uM Coenzyme A trilithium salt (Sigma #C3019),450uM ATP (Sigma #A7699), 1mM D-luciferin sodium salt monohydrate (Biosynth #L8240) Control compounds used were two known firefly luciferase inhibitors (3-(5-(3-chlorophenyl)-1,2,4-oxadiazol-3-yl)benzoic acid and 5-(2-fluorophenyl)-3-phenyl-1,2,4-oxadiazole), and DMSO. Assay Summary: Transient transfection of FlucUGA construct: Day 1: GripTite cells were plated in T175 flasks at a density of 1.75 x 10^7 cells/T175 flask in complete growth media without Geneticin and allowed to grow ON in a 37 degrees Celsius incubator. Day 2: Cells in T175 flask were transfected - with 10ug of DNA and 30uL Transfast in 12mL complete growth media without serum and without Geneticin for 4 hours at 37 degrees Celsius. After incubation, cells were trypsinized, spun down, and resuspended to a concentration of 3.3 x 10^5 cells/mL in assay media. 6uL of cells in assay buffer were dispensed at 2000cells/well (3.3 x 10^5 cells/mL) into Greiner solid-white TC-treated 1536-well plates using a Multidrop Combi (Thermo Fisher Scientific). Plates were incubated for one hour at 37 degree Celsius, 95% humidity, 5% CO2. These assay plates were then treated with 23nL of compound or DMSO using a Kalypsys pin tool, which allows for delivery of a 12-point titration of each compound to the assay plate, with a final compound concentration ranging from approximately ~38uM to 0.2nM. Assay plates were then incubated for 48 hours. After incubation, plates were washed three times with DPBS (7uL/well). After the third wash, 6uL of DPBS was added to each well. 3uL of 3X luciferase detection reagent was then added to each well using a flying reagent dispenser (FRD). After a 15 minute incubation to allow for cell lysis, luciferase activity was measured using a ViewLux CCD imager (PerkinElmer), with an average exposure time of 2-12 seconds.

Activation (read-through/stabilization), inactive:
CC(C)(C)NC(=O)c1ccccc1-c1nc2ccccc2s1 0.938%
COc1ccc(C(=O)Nc2ccccc2-c2nc3ccccc3s2)c(OC)c1 -4.03%
CN(C)S(=O)(=O)c1ccc(C(=O)Nc2ccccc2C(=O)O)cc1 -3.39%
O=C(COC(=O)c1ccccc1[N+](=O)[O-])c1ccc2c(c1)OCO2 6.01%
O=C(Cc1ccc(Cl)cc1)Nc1cccc(C(=O)Nc2ccccc2C(=O)O)c1 1.99%
O=C(O)c1ccc(NC(=O)c2cc(S(=O)(=O)N3CCCCC3)c(Cl)cc2Cl)cc1 -2.05%
O=C(Nc1ccccc1C(=O)O)c1cccc(NC(=O)c2ccccc2Cl)c1 6.67%
CC(C)Oc1ccc(C(=O)Nc2ccc(-c3nc4ccccc4s3)cc2)cc1 8.54%
O=C(O)c1cccc(NC(=O)c2cccc(S(=O)(=O)N3CCc4ccccc4C3)c2)c1 12.2%
Cc1ccc(C(=O)Nc2ccc(C(=O)O)cc2)cc1S(=O)(=O)NCc1ccccc1 -0.0472%
CCOc1c(Cl)cc(C(=O)Nc2ccccc2C(=O)O)cc1Cl 22.5%
COc1cc(C(=O)Nc2cc(C)c(O)c(-c3nc4ccccc4s3)c2)cc(OC)c1OC 6.27%
COc1cc(OC)cc(C(=O)Nc2ccccc2-c2nc3ccccc3s2)c1 -3.84%
O=C(Nc1ccccc1C(=O)O)c1ccc(Cl)c(S(=O)(=O)N2CCOCC2)c1 19.6%
O=C(Nc1ccc(Cl)cc1-c1nc2ccccc2s1)c1ccco1 3.02%
O=C(Nc1ccccc1-c1nc2ccccc2s1)c1cccnc1 6.24%
COc1ccc(Br)cc1C(=O)Nc1ccc(C(=O)O)cc1 7.8%
O=C(Nc1ccccc1C(=O)O)c1ccccc1 3.8%
O=C(O)c1cccc(NC(=O)c2cccc(S(=O)(=O)N3CCc4ccccc43)c2)c1 27.6%
Nc1ccc(C(=O)Nc2ccccc2C(=O)O)cc1 18.7%
Cc1ccc(S(=O)(=O)N2CCN(C(=O)c3ccccc3-c3nc4ccccc4s3)CC2)c(C)c1 14.9%
CC(=O)Oc1ccc(C(=O)Nc2ccccc2C(=O)Nc2ccc(C(=O)O)cc2)cc1 1.96%
COc1ccc2nc(NC(=O)c3ccc(NS(=O)(=O)c4cccs4)cc3)sc2c1 22.3%
O=C(O)c1ccc(NC(=O)c2cccc(C(=O)Nc3ccc(C(=O)O)cc3)c2)cc1 2.68%
Cc1ccc(C(=O)Nc2ccc(C(=O)O)cc2)cc1S(=O)(=O)Nc1ccccc1 -7.51%

Potency, active:
CCOc1ccc2nc(NC(=O)c3ccoc3C)sc2c1 1.79 µM
Cc1ccc2nc(-c3ccc(N)cc3)sc2c1 0.04 µM
Cc1ccc2sc(-c3ccc(N)cc3)nc2c1 1.59 µM
Oc1ccc(-c2nc3ccccc3s2)c(O)c1 10 µM
c1ccc2sc(-c3ccc4c(c3)OCO4)nc2c1 1.26 µM
Nc1ccccc1C(=O)Nc1cccc(C(=O)O)c1 28.3 µM
Nc1ccc2nc(-c3ccccc3)sc2c1 4 µM
COc1cccc(-c2nc3ccccc3s2)c1 1.26 µM
Cc1ccc(C(=O)Nc2ccccc2C(=O)O)cc1S(=O)(=O)N1CCCCCC1 14.2 µM
Nc1ccc(-c2nc3ccc(N)cc3s2)cc1 15.9 µM
O=C(Nc1c(Cl)cc(Cl)cc1-c1nc2ccccc2s1)c1ccc(Br)o1 3.18 µM
O=C(O)c1cccc(NC(=O)c2ccc(Cl)c(S(=O)(=O)N3CCCCCC3)c2)c1 0.711 µM
Nc1ccccc1-c1nc2ccccc2s1 17.9 µM
Cc1c(C)c2ccc(OCC(=O)Nc3ccccn3)c(C)c2oc1=O 5.04 µM
C/C(=N\NC(=O)c1ccccc1NC(=O)c1ccc(Cl)cc1)c1ccncc1 0.283 µM
